Screening data from PubChem.
An excerpt weighted towards active compounds, which were near 4% of everything screened.
Glioma ERSR ind = ER stress response induction in glioma; U87-MG GRP78 promoter luciferase reporter, 16 h; Potency, µM, usual class: activators; 420,000 compounds, 0.02% hits; AID 602332; active = well fitted activation curve with a large enough effect; also: series mostly up to about 76 µM; nearly all actives have a fitted effect of over 35% in size
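Stably transfected U87-MG human glioma cells carrying a GRP78-based luminescent sensor were seeded at 1000 cells/well, pin-dosed with compounds and incubated 16 h. Luciferase reagent was then added, and end-point luminescence was read after 10 min at room temperature.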
TRHR enhancer = allosteric enhancers of human TRH receptor. P34981. TRHR cells, fluo-8 calcium fluorescence, EC20 TRH enhancement. enhancement, % at 2 µM. 360,000 compounds, 0.66% hits. AID 493056; in the data active = enhancement above about 30%
Target sequence (P34981 whole entry, looked up): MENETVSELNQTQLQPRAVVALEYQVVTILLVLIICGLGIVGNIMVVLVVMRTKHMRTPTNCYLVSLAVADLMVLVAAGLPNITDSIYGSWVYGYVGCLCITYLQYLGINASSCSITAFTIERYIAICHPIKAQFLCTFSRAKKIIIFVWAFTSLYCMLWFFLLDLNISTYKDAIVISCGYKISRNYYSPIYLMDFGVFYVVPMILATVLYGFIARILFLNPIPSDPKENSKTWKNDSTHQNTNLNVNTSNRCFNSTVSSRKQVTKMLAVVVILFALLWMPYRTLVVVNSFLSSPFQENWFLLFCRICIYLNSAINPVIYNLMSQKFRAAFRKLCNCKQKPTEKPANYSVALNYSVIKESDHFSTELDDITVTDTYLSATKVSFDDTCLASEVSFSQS
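TRHR-expressing cells loaded with fluo-8 calcium dye were read kinetically (ex 480/em 530) during compound addition, then stimulated with an EC20 of TRH (10 nM final). Enhancement of the Gq-mediated intracellular calcium response was scored.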
D1 ag = agonists of human D1 dopamine receptor; P21728; HEK293 T-REx D1 cells, calcium flux, agonist mode; activation, % at 2 µM; 360,000 compounds, 1% hits
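Inducible HEK293 T-REx D1 cells, force-coupled to calcium signalling, were plated at 4000 cells/well with tetracycline and held overnight at 30 C. After no-wash calcium dye loading, compound-evoked calcium rise over 180 s flagged agonists.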
D1 potentiator = potentiators of human D1 dopamine receptor; potentiation, % at 10 µM; 360,000 compounds, 0.036% hits; HEK293 TREx D1 cells, calcium flux, dopamine EC20 potentiation; in the data active = potentiation above about 30%
TRHR agonist = activates the human TRH receptor; activation, % at 2 µM; TRHR cells, calcium flux fluo-8, FDSS agonist mode; 360,000 compounds, 0.18% hits
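Steps: seed TRHR cells overnight; add fluo-8 no-wash Ca dye, RT 30 min–1.5 h; record 10 s baseline; pin-transfer compounds; monitor fluorescence 1 cycle/s for the agonist window. Calcium increases flag candidate agonists.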
D1 antag = blocks dopamine activation of the human D1 receptor. HEK293 TREx D1 cells, calcium flux, dopamine EC80; active compounds read low. AID 504652. activity change, negative = inhibition, % at 10 µM. P21728. 360,000 compounds, 3.2% hits; in the data active = activity change below about -30%
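Compound effects on dopamine-evoked calcium signalling were measured in tetracycline-induced HEK293 Trex D1 cells. Dopamine at EC80 followed a 180 s compound pre-read, and fluorescence was tracked kinetically for 180 s more.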
Hits are given with their value; i = inactive; ? = inconclusive; nt = not tested or not shown. Rule as the data show it, unless noted: active = activation above about 30%; inactive = the rest.

SMILES	Glioma ERSR ind	TRHR enhancer	D1 ag	D1 potentiator	TRHR agonist	D1 antag
Cc1ccc2nc(/C(C#N)=C/c3ccc(-c4ccccc4C(=O)O)o3)[nH]c2c1	i	i	49.2	i	70.2	i
Cn1c(CNC(=O)CNC(=O)c2ccccc2)cc(=O)n(C)c1=O	i	i	i	i	i	i
Cc1cccc(N2CCN(C(=O)c3ccc4nc(N5CCCCC5)sc4c3)CC2)c1C	i	i	i	i	i	i
Cc1nnc(NC(=O)CSc2nc3ccccc3o2)s1	i	i	i	i	i	i
OCCNCCCCOc1ccc(OCc2ccccc2)cc1	i	i	46	i	i	-31
Cc1ccccc1OCC(=O)N/N=C/c1c(C)nn(-c2ccccc2)c1Cl	i	i	i	i	i	-54.8
Cn1c(CN2CCCCC2)nc2cc(NS(=O)(=O)c3ccc(Cl)cc3)ccc21	i	i	51.5	i	i	i
CCOc1ccc(S(=O)(=O)NCCC2=CCCCC2)c2ccccc12	i	i	i	i	i	-36
c1ccc2c(c1)CCN(c1ncnc3nc[nH]c13)C2	i	i	i	i	i	i
Cc1cc(N/C(=N/S(=O)(=O)c2ccc(F)cc2)c2ccccc2)n(-c2ccccc2)n1	i	i	i	i	i	i
O=C(Nc1ccc2c(c1)OCO2)N1CCN(c2ccccc2Cl)CC1	?	i	i	i	i	i
O=C(O)C1(Nc2ccccc2Cl)CCCC1	i	nt	nt	nt	nt	nt
CCc1ccc(NC(=O)COC(=O)Cn2cnc3ccccc32)cc1	i	i	i	i	i	i
CCC(=O)c1ccc2ncccc2c1	i	i	i	i	i	-30
Cc1cc(C(C)(C)C)ccc1OCCN(C)C	i	i	i	i	i	i
CC(=O)Nc1ccc(Nc2nc(C)c([N+](=O)[O-])c(N(C)c3ccccc3)n2)cc1	i	i	i	i	i	-32
C[C@@H](CCc1ccccc1)NC[C@H](O)c1ccc(O)c(C(N)=O)c1	i	nt	nt	nt	nt	nt
C[C@@H]1CNC(=O)c2c(C(=O)NCc3ccc(CNC(=O)OC(C)(C)C)cc3)ncn21	i	nt	nt	nt	nt	nt
O=C(Cn1cc(S(=O)(=O)Cc2ccc(F)cc2)c2ccccc21)NCc1ccccc1Cl	i	i	35.7	i	i	i
N/C(=N\OC(=O)c1ccccc1)c1cccnc1	i	i	i	i	i	-50.3
CC(C)C(NC(=O)c1ccccc1F)C(=O)OCC(=O)c1ccc(F)cc1 (configuration not stated)	i	i	i	i	i	-32
COc1ccc(Cl)cc1NC(=O)c1cc(C)nn1-c1ccccc1	nt	i	i	i	i	i
CC(=O)c1ccc(N2CCN(S(=O)(=O)c3ccc(-c4cc(C)no4)s3)CC2)cc1	i	i	i	i	i	i
O=C(CNC(c1ccccc1)c1ccccc1)Nc1c(F)cccc1F	i	i	i	i	i	-38
O=C(O)CCCCCNCc1ccncc1	i	i	i	i	i	-41
SMILES	Glioma ERSR ind	TRHR enhancer	D1 ag	D1 potentiator	TRHR agonist	D1 antag
COC(=O)C/C=C\[C@@H](C)[C@@H](/C=N\O[C@@H](C)c1cc(-c2c(C)cc(C)cc2C)no1)NS(=O)(=O)c1ccc(C)cc1	i	nt	nt	nt	nt	nt
COc1cccc(NC(=O)C23CCC(C)(C(=O)O2)C3(C)C)c1 (configuration not stated)	i	i	i	i	i	i
Cc1cc(C)c2c(=O)n(CC(=O)Nc3cccc(F)c3)sc2n1	i	i	i	i	i	-32.2
O=C(Cn1c(SCC(=O)Nc2ccc(F)cc2)nc2ccccc21)NCc1ccccc1Cl	i	i	32.7	i	i	i
CC(=O)Nc1ccc2sc(C)nc2c1	i	37	i	i	i	i
Cc1ccc(-c2ccc(S(=O)(=O)Nc3cccnc3)cc2)cc1	i	i	i	i	i	i
Cc1ccc(-n2cc(CNCCCn3cccn3)c(-c3cccc(C)c3)n2)cc1	i	i	43.8	i	i	-40.7
